{"source": "PubChem BioAssay AID1851", "about": "(National Center for Advancing Translational Sciences (NCATS), 2009)", "note": "Where “and” joins values, the source holds several entries; their conditions need not be identical. Equal values may be shown once. About 2,600 (16%) of roughly 16,000 compounds were called active. Not shown: some 20% with an inconclusive outcome. These entries were drawn from the full list. A number with no mark means an inactive call. Calls come from the whole dose curve; as a rule, active = well fitted curve in the direction sought with a large enough effect; inconclusive = small, poorly fitted or top-dose-only effect, or effect the other way; inactive = no such curve, though single readings can be large or run the other way. % is set by controls: 0 for no effect and ±100 for the full control effect."}
{"molecular_target": "Cytochrome P450 2D6 (Homo sapiens) (UniProt P10635)", "sequence (P10635 whole entry, looked up)": "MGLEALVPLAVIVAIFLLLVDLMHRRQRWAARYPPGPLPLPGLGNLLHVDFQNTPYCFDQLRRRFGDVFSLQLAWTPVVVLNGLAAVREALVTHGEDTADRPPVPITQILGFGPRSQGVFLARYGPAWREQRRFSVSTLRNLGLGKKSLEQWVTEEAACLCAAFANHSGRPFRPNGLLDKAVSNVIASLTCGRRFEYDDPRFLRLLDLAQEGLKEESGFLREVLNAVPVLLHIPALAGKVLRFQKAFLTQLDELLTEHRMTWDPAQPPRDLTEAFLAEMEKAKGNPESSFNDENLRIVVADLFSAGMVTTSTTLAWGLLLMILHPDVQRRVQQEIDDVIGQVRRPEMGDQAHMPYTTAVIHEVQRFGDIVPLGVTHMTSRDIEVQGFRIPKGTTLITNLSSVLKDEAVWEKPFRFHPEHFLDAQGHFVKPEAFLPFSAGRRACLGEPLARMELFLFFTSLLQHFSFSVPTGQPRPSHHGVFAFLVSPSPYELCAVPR", "assay": "Cytochrome panel assay with activity outcomes", "settings": "recombinant CYP, pro-luciferin dealkylation, luminescence, p450-cyp2d6; series mostly up to 57.1 µM; activity, negative = inhibition: at the top concentration"}
{"smiles": "CCOc1cc(NC(=O)c2ccccc2[N+](=O)[O-])c(OCC)cc1NC(=O)CC(C)C", "activity, negative = inhibition": "16.4%"}
{"smiles": "COc1cc(/C=C(/NC(=O)c2ccccc2)C(=O)Nc2ccccc2)c([N+](=O)[O-])cc1OC", "activity, negative = inhibition": "-7.54%"}
{"smiles": "Cc1ccccc1-c1nc(N(C)Cc2ccco2)c2ccccc2n1", "AC50": "3160 nM (active)"}
{"smiles": "N.N.O=C(O)C1(C(=O)O)CCC1.[Pt]", "activity, negative = inhibition": "-10.9%"}
{"smiles": "C=CCCCCCCCCC(=O)Nc1c[nH]c(=O)[nH]c1=O", "activity, negative = inhibition": "-7.96%"}
{"smiles": "CC(Sc1nc(-c2ccccc2)cc(C(F)(F)F)n1)C(=O)N1CCCCC1", "note": "(configuration not stated)", "activity, negative = inhibition": "-29.9%"}
{"smiles": "Cc1ccc(S(=O)(=O)n2ccc(-c3cccc(OCc4c(F)cccc4Cl)c3)n2)cc1", "activity, negative = inhibition": "17.8%"}
{"smiles": "Cc1cc(C)n(-c2nc(Nc3ccccc3C)nc(-n3nc(C)cc3C)n2)n1", "activity, negative = inhibition": "2.75%"}
{"smiles": "C=CCN=C1CC(C)(C)CC(=O)/C1=C(\\O)c1ccccc1", "activity, negative = inhibition": "18.3%"}
{"smiles": "O=C1c2cccnc2C(=O)N1Cc1ccc(F)cc1", "activity, negative = inhibition": "-2.33%"}
{"smiles": "O=C(O)C1CCCN1C(=O)OCc1ccccc1", "note": "(configuration not stated)", "activity, negative = inhibition": "-3.43%"}
{"smiles": "O=C(Nc1nnc(COc2ccc(Cl)cc2)s1)c1ccc([N+](=O)[O-])cc1", "activity, negative = inhibition": "11.5%"}
{"smiles": "O=C1c2ccccc2C(=O)N1CCCCN(C(=O)c1cccc([N+](=O)[O-])c1)c1ccc(Cl)cc1", "activity, negative = inhibition": "-20.7%"}
{"smiles": "CCCOC(=O)c1c(-c2ccccc2)nc(CC)c(C(=O)SCC)c1CCC", "activity, negative = inhibition": "-2.88%"}
{"smiles": "Cn1cc([N+](=O)[O-])c(C(=O)Nc2cc(Oc3cccnc3)cc([N+](=O)[O-])c2)n1", "AC50": "12600 nM (active)"}
{"smiles": "Clc1ccccc1-c1nc(NC2CCNCC2)c2ccccc2n1", "activity, negative = inhibition": "2.72%"}
{"smiles": "O=c1c(-c2ccc(Cl)cc2)nc2cnc(N3CCNCC3)nc2n1Cc1cccs1", "activity, negative = inhibition": "-18.9%"}
{"smiles": "CCc1ccc(-c2ccc(C(=O)C(F)(F)F)[nH]2)cc1", "activity, negative = inhibition": "7.66%"}
{"smiles": "Cc1cnn(-c2cc(N/N=C/c3ccccc3F)ncn2)c1", "activity, negative = inhibition": "2.65%"}
{"smiles": "CS(=O)(=O)N1CCCC(C(=O)N2CCc3ccccc3C2)C1", "note": "(configuration not stated)", "activity, negative = inhibition": "-9.11%"}
{"smiles": "O=C(c1cc(C(F)(F)F)cc(C(F)(F)F)c1)N1CCC[C@@]2(CCN(c3ncccn3)C2)C1", "activity, negative = inhibition": "-1.56%"}
{"smiles": "COc1cc2cc3c4cc(OC)c(OC)cc4cc[n+]3c(C)c2cc1OC", "activity, negative = inhibition": "4.46% [at 25.6 µM]"}
{"smiles": "CCS(=O)(=O)N1CCC(C(=O)NCc2cccnc2)CC1", "activity, negative = inhibition": "-6.02%"}
{"smiles": "O=C1C2=CC[C@@H]3C(=O)N(c4ccc(F)cc4F)C(=O)[C@H]3[C@H]2[C@H](O)[C@H]2O[C@H]12", "activity, negative = inhibition": "6.42% [at 11.4 µM]"}
{"smiles": "CCN(CC(=O)NCc1cccs1)S(=O)(=O)c1ccc(C(C)C)cc1", "AC50": "3550 nM (active)"}
{"smiles": "N#Cc1cc(-c2ccc(Cl)cc2)cnc1Sc1ccc(F)cc1", "activity, negative = inhibition": "12.5%"}
{"smiles": "Cc1nc(-n2[nH]c3c(c2=O)CCCC3)[nH]c(=O)c1Cc1ccccc1", "activity, negative = inhibition": "17.8%"}
{"smiles": "COc1ccc2c(c1OC)C(=O)O[C@@H]2[C@H]1c2c(cc3c(c2OC)OCO3)CCN1C", "activity, negative = inhibition": "0.746%"}
{"smiles": "CC(C)COc1ccc(C(=O)Nc2scc(-c3ccc(Cl)cc3Cl)c2C(N)=O)cc1", "activity, negative = inhibition": "-3.75%"}
{"smiles": "CC(=O)C1C(c2ccccc2OC(F)F)NC(=O)NC1(O)C(F)(F)F", "note": "(configuration not stated)", "activity, negative = inhibition": "-3.96%"}
{"smiles": "O=[N+]([O-])c1ccc(CSCc2ccc(Cl)cc2)cc1", "activity, negative = inhibition": "-20.5% [at 11.4 µM]"}
{"smiles": "CCOc1ccccc1NC(=O)CN1CCC(NC(=O)c2ccccc2)CC1", "AC50": "15800 nM (active)"}
{"smiles": "Cc1ccc(-n2c(SCC(=O)NCc3ccco3)nc3sc4c(c3c2=O)CC(C)(C)SC4)cc1", "AC50": "2820 nM (active)"}
{"smiles": "CSc1ccc(NC(=O)NCCCN2CCN(c3ccccc3F)CC2)cc1", "AC50": "3550 nM (active)"}
{"smiles": "O=C1C[C@@H](O)[C@@H](O)[C@H]2[C@@H]3C(=O)N(c4cccc(Oc5ccccc5)c4)C(=O)[C@@H]3CC[C@H]12", "activity, negative = inhibition": "-10.1% [at 11.4 µM] and -0.87% [at 11.4 µM]"}
{"smiles": "COc1cccc(-c2nc(NCCNC(C)=O)c3ccccc3n2)c1", "AC50": "3980 nM (active)"}
{"smiles": "CCOC(=O)N1CCC(NC(=O)CS(=O)(=O)Cc2nc(-c3cccc(OC)c3)oc2C)CC1", "activity, negative = inhibition": "-3.13%"}
{"smiles": "NS(=O)(=O)c1ccc(N=Nc2ncccc2O)cc1", "activity, negative = inhibition": "-13% [at 11.4 µM]"}
{"smiles": "CCN(CC)S(=O)(=O)c1ccc(OC)c(NC(=O)c2cc([N+](=O)[O-])ccc2Cl)c1", "activity, negative = inhibition": "7.36%"}
{"smiles": "Cc1ccc(N=C/C(C(=O)C(F)(F)F)=C(\\O)c2cccs2)cc1", "activity, negative = inhibition": "-11%"}
{"smiles": "N#CC1=C(N)OC2=C(CC/C2=C\\c2ccccc2)C1c1ccccc1", "note": "(configuration not stated)", "activity, negative = inhibition": "-7.69%"}
{"smiles": "NS(=O)(=O)c1ccc(N=Nc2nc3[nH]c(=O)[nH]c(=O)c3[nH]2)cc1", "activity, negative = inhibition": "15.1% [at 11.4 µM]"}
{"smiles": "COC(=O)[C@@]1(Cc2ccc(OC)cc2)[C@H]2c3cc(C(=O)N4CCCC4)n(Cc4ccc(Cl)c(C(F)(F)F)c4)c3C[C@H]2CN1C(=O)c1ccccc1", "activity, negative = inhibition": "-5.8%"}
{"smiles": "COc1ccc(/C=C\\C(=O)Nc2ccccc2C(=O)O)cc1OC", "activity, negative = inhibition": "-0.45%"}
{"smiles": "O=C(CSCc1cccc(Cl)c1)N/N=C/c1ccc(OCC(=O)N2CCCCC2)cc1", "AC50": "17800 nM (active)"}
{"smiles": "CC(C)=CCC/C(C)=C/CO/N=C1/C[C@@H](O)[C@@H](O)[C@@H]2[C@@H]3C(=O)N(Cc4ccc5c(c4)OCO5)C(=O)[C@H]3CC[C@H]12", "activity, negative = inhibition": "-10.1% [at 11.4 µM]"}
{"smiles": "CCN(CC)CCNc1ccc(CO)c2sc3ccccc3c(=O)c12", "AC50": "5010 nM (active)"}
{"smiles": "C[C@@H](CCC(=O)O)C(=O)O", "activity, negative = inhibition": "1.74% [at 11.4 µM]"}
{"smiles": "Nc1ncnc2c1ncn2C[C@@H](O)C(=O)O", "activity, negative = inhibition": "10.9% [at 11.4 µM]"}
{"smiles": "C#C[C@]1(O)CC[C@@H]2[C@H]3CCC4=CCCC[C@@H]4[C@@H]3CC[C@@]21C", "activity, negative = inhibition": "-2.89% [at 25.6 µM]"}
{"smiles": "COc1cccc(-c2nc(NC3CCNCC3)c3ccccc3n2)c1", "activity, negative = inhibition": "-11.3%"}
{"smiles": "Oc1ccccc1CNn1cnnc1", "activity, negative = inhibition": "17.8%"}
{"smiles": "COCCCN1C(=O)C(=O)/C(=C(/O)c2ccc(OC)cc2C)C1c1cccnc1", "note": "(configuration not stated)", "activity, negative = inhibition": "-1.26%"}
{"smiles": "Nc1[nH]n2c(=O)c3c(nc2c1N=Nc1ccccc1)CCCC3", "activity, negative = inhibition": "-21.7%"}
{"smiles": "OC1(c2ccc(OC(F)F)cc2)CSC(=Nc2cccnc2)N1C1CC1", "note": "(configuration not stated)", "AC50": "2000 nM (active)"}
{"smiles": "CCOc1ccc(NC(=S)NC(=O)/C=C/c2ccc(OC)c(OC)c2)c([N+](=O)[O-])c1", "activity, negative = inhibition": "11.2%"}
{"smiles": "CC(C)C12CC[C@@]3(CC[C@H]4[C@@](C)(CCC[C@]4(C)C(=O)O)[C@@H]3C1)[C@@H](CN)C2", "activity, negative = inhibition": "6.15% [at 11.4 µM]"}
